In all, about 290,000 compounds went through this assay and about 2,200 (0.76%) were called active. Cut-off read from the data, not from the text of the source: active = inhibition above about 30%; inconclusive = no clear call, values can overlap the other calls; inactive = below that. For the sample, actives were picked, then their nearest neighbours and some compounds at random.
The compounds below were run against Protein RecA (Mycobacterium tuberculosis (strain ATCC 25618 / H37Rv)) (UniProt P9WHJ3) (assay: Mtb RecA intein splicing inhibitors, primary screen, biochemical, fluorescence, HTS (AID 2221;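 note: 0% = vehicle wells and 100% = reference inhibitor control wells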)). Details: cell-free RecA intein splicing, active compounds read high, concentration not given here.
Protein RecA (Mycobacterium tuberculosis (strain ATCC 25618 / H37Rv)), sequence (P9WHJ3 whole entry, looked up): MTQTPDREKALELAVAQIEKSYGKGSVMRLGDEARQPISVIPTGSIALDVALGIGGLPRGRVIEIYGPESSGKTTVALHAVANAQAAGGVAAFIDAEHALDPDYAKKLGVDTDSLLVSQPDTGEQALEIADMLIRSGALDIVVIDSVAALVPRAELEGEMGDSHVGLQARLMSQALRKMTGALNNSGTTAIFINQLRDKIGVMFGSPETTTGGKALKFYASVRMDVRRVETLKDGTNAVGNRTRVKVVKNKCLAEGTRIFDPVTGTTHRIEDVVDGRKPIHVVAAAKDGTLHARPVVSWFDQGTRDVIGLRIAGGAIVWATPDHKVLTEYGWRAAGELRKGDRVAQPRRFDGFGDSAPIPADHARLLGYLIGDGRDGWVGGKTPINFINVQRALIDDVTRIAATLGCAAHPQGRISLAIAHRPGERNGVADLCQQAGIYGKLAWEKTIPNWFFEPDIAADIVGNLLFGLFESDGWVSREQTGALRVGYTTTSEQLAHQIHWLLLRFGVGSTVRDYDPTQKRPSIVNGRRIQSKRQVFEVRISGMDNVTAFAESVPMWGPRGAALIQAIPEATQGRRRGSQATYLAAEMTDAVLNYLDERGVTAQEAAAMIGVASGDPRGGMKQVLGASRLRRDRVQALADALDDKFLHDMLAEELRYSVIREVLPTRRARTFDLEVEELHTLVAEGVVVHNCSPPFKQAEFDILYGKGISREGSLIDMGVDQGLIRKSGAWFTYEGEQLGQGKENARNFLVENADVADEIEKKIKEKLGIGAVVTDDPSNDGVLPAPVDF

SMILES	inhibition
C/C(N)=C(/C#N)C(=O)COC(=O)C1=NN(c2ccccc2)C(=O)CC1	-0.739% (inactive)
CCOC(=O)c1c(S(=O)(=O)NCC(=O)Nc2ccc(C)cc2)c(C)n(C)c1C	-0.878% (inactive)
COc1ccc(N2CC(C(=O)NCCS(=O)(=O)N3CCN(c4ccccc4)CC3)CC2=O)cc1 (stereo not given)	-1.96% (inactive)
CN(C)c1ccc(C=C2C(=O)OC3(CCCC3)OC2=O)cc1	-3.67% (inactive)
Cc1nc(-c2ccccc2)sc1C1(C)CC(c2cccnc2)=NO1 (stereo not given)	1.29% (inactive)
Cc1[nH][nH]c(=O)c1C(c1ccc2c(c1)OCO2)c1c(C)[nH][nH]c1=O	97.8% (active)
CCOc1ccc(C(c2c(C)[nH][nH]c2=O)c2c(C)[nH][nH]c2=O)cc1OCC	98.1% (active)
CN(C)c1ccc(C=NCCc2ccc(S(N)(=O)=O)cc2)cc1	-4.96% (inactive)
Cc1ccc(OCCCn2c(=O)oc3ccccc32)cc1	2.53% (inactive)
CN1CCc2nc(SC(C(=O)O)c3ccccc3)c(C#N)c(-c3cccs3)c2C1 (stereo not given)	34.8% (active)
C=CCOc1c(Br)cc(/C=N\n2nnnc2N)cc1OC	1.44% (inactive)
O=C(Nc1ccccc1Cl)Nc1cccc2cccnc12	6.8% (inactive)
O=C(CN1CCN(S(=O)(=O)c2ccc(Br)cc2)CC1)Nc1ccccc1C(=O)c1ccccc1	-0.838% (inactive)
Cc1ccccc1C(CC(=O)c1cccs1)C(C#N)C#N (stereo not given)	63.2% (active)
Cc1nn(C)cc1/C=C1\CCC/C(=C\c2cn(C)nc2C)C1=O	1.91% (inactive)
CCOC(=O)c1c(C)nc(-c2ccccc2)nc1NC(=O)C(C)C	-0.631% (inactive)
Cc1nnc(SCC(=O)N2CCOCC2)[nH]c1=O	-0.0115% (inactive)
CCOc1ccc(NC(=O)C2CCN(C(=O)N3CCOc4ccccc43)CC2)cc1	2.39% (inactive)
Cc1ccc(SCc2cc(=O)[nH]c(N3CCCCC3)n2)cc1	1.86% (inactive)
Cc1ccc(S(=O)(=O)NC2(C(F)(F)F)NC(=O)N(CCc3ccccc3)C2=O)cc1 (stereo not given)	-2.6% (inactive)
Cc1ccc(N(Cc2cc(=O)[nH]c3ccccc23)C(=O)CCl)cc1	69.5% (active)
C=CCN1C(=NC(=O)COc2ccccc2)SC2CS(=O)(=O)CC21 (stereo not given)	-0.786% (inactive)
CCn1c(=N)n(CC(=O)c2cccc(OC)c2)c2ccccc21	5.77% (inactive)
CC(=O)c1ccc(NC(=O)c2ccc3c(Cl)c4c(nc3c2)CCCC4)cc1	-0.115% (inactive)
COc1ccc(-c2cc(C(F)(F)F)nc(S(C)(=O)=O)n2)cc1OC	42% (active)
